11 compounds from PubChem BioAssay (EPA / NIEHS) can be followed below.

Results filed as inconclusive are left out. Calls of active or inactive are those of the source. How the source made its calls, unless noted: active means hit-call score of the fitted dose curve at least 0.9, where 1 is the maximum; inactive means score below 0.9.

Read-out in assay [1]: Monokine induced gamma interferon (MIG), CXCL9 (gene 4283)
As to the kind of experiment: BSK_3C_MIG: BioMAP Diversity Plus: 3C Assay for Monokine induced gamma interferon (MIG) Biomarker Activity (AID 2283021). The note with it: primary human endothelial cells (HUVEC); actives raise or lower the signal. In outline: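 ELISA-measured MIG in dosed HUVEC 3C cultures at 24 h, analysed by bidirectional fitting with DMSO defining baseline activity.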

A short description of assay [2]: BSK_3C_SRB: Viability Assessment in the BioMAP Diversity Plus: 3C Assay (AID 2283023).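 Further: cells read 24 h after compound dosing; fitted both ways against DMSO so a hit may be signal rise or drop.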 The note with it: primary human endothelial cells (HUVEC). The gist of the method: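 Overt cytotoxicity is gauged in parallel confluent HUVEC cultures by SRB total-protein staining at the time of biomarker measurement, 24 h after dosing. Gain or loss of signal is fitted versus DMSO.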

Read-out in assay [3]: Matrix Metallopeptidase 1 (MMP1), MMP1 (gene 4312)
The assay can be described thus: BSK_BE3C_MMP1: BioMAP Diversity Plus: BE3C Assay for Matrix Metallopeptidase 1 (MMP1) Biomarker Activity (AID 2283024). The note with it: primary human bronchial epithelial cells; actives raise or lower the signal. In outline:
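In this multiplexed primary-cell system, human bronchial epithelium received chemicals for 24 h before an ELISA for MMP1. Values reflect bidirectional fits normalised to the DMSO baseline.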

A short description of assay [4]: BSK_3C_Vis: BioMAP Diversity Plus: 3C Assay for Morphology Visualization (AID 2283025).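 Further: fitted both ways so gain or loss versus DMSO counts.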 The note with it: primary human endothelial cells (HUVEC). The gist of the method: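 Light-microscopy morphology readout, 24 h exposure, human primary umbilical vein endothelium; analysed relative to DMSO with bidirectional fitting.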
Read-out in assay [5]: Pselectin, SELP (gene 6403)
The assay can be described thus: BSK_4H_Pselectin: BioMAP Diversity Plus: 4H Assay for Pselectin Biomarker Activity (AID 2283026). The note with it: primary human endothelial cells (HUVEC); actives raise or lower the signal. In outline:
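Bidirectional fits against DMSO gave the endpoint. Cells: primary human umbilical vein endothelium, chemical-treated for 24 h before ELISA detection of P-selectin.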

Assay [6] in a line: BSK_4H_SRB: Viability Assessment in the BioMAP Diversity Plus: 4H Assay (AID 2283027).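 Further: cells exposed to compound for 24 h before staining.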 The note with it: primary human endothelial cells (HUVEC). In outline:
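HUVEC, 24 h post-dose; 10% TCA fix, 0.1% SRB stain, A560 nm. Total protein = overt cytotoxicity, parallel to biomarker read. Bidirectional fit vs DMSO baseline.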

A short description of assay [7]: BSK_BE3C_SRB: Viability Assessment in the BioMAP Diversity Plus: BE3C Assay (AID 2283028). The note with it: primary human bronchial epithelial cells. In outline: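 SRB total-protein staining (0.1%, after TCA fixation) of chemically dosed human bronchial epithelial primary cells at 24 h; DMSO serves as the negative control for bidirectional curve fitting.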
Read-out in assay [8]: Thrombomodulin, THBD (gene 7056)
As to the kind of experiment: BSK_3C_Thrombomodulin: BioMAP Diversity Plus: 3C Assay for Thrombomodulin Biomarker Activity (AID 2283029). The note with it: primary human endothelial cells (HUVEC); actives raise or lower the signal. In outline: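 In a multiplexed primary-cell system, human umbilical vein endothelium received chemical and was assayed 24 h later for thrombomodulin by ELISA. Parallel cultures were SRB-stained (0.1% SRB after 10% TCA fixation, read at 560 nm) to flag cytotoxicity.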

Read-out in assay [9]: Urokinase-type plasminogen activator receptor (uPAR), PLAUR (gene 5329)
As to the kind of experiment: BSK_4H_uPAR: BioMAP Diversity Plus: 4H Assay for Urokinase-type plasminogen activator receptor (uPAR) Biomarker Activity (AID 2283030). The note with it: primary human endothelial cells (HUVEC); actives raise or lower the signal. In outline:
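Endpoint derived via bidirectional curve fitting against DMSO baseline; readout was ELISA detection of uPAR on umbilical vein endothelial cells at 24 h post-treatment, with SRB-stained parallel cultures assessing cytotoxicity.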

Read-out in assay [10]: Vascular endothelial growth factor receptor 2 (Homo sapiens) (UniProt P35968)
The assay can be described thus: BSK_4H_VEGFRII: BioMAP Diversity Plus: 4H Assay for Vascular endothelial growth factor receptor 2 (VEGFR2) Biomarker Activity (AID 2283031). The note with it: primary human endothelial cells (HUVEC); actives raise or lower the signal. The gist of the method: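 In this multiplexed HUVEC system, biomarker ELISA was performed after 24 h chemical exposure. Parallel SRB staining (TCA fixation, 560 nm) tracked cytotoxicity; DMSO served as baseline.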

Read-out in assay [11]: Human Leukocyte Antigen - DR isotype (HLADR), HLA-DRA (gene 3122)
The assay can be described thus: BSK_BE3C_HLADR: BioMAP Diversity Plus: BE3C Assay for Human Leukocyte Antigen - DR isotype (HLADR) Biomarker Activity (AID 2283032). The note with it: primary human bronchial epithelial cells; actives raise or lower the signal. In outline:
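BioMAP BE3C format: human bronchial epithelium, 24 h compound treatment, ELISA detection of HLA-DR, with bidirectional analysis relative to DMSO.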

Read-out in assay [12]: Vascular cell adhesion molecule 1 (VCAM1), VCAM1 (gene 7412)
As to the kind of experiment: BSK_4H_VCAM1: BioMAP Diversity Plus: 4H Assay for Vascular cell adhesion molecule 1 (VCAM1) Biomarker Activity (AID 2283033).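 Further: cell-surface VCAM-1 protein measured by ELISA.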 The note with it: primary human endothelial cells (HUVEC); actives raise or lower the signal. In outline:
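In this human endothelial (HUVEC) system, biomarker ELISA was run 24 h after compound addition, and total protein in parallel wells was assessed by SRB at 560 nm; DMSO served as negative control.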

Read-out in assay [13]: Interferon-gamma inducible Protein 10 (IP10), CXCL10 (gene 3627)
The assay can be described thus: BSK_BE3C_IP10: BioMAP Diversity Plus: BE3C Assay for Interferon-gamma inducible Protein 10 (IP10) Biomarker Activity (AID 2283034). The note with it: primary human bronchial epithelial cells; actives raise or lower the signal. In outline: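 BE3C cells (human bronchial epithelial, primary); 24 h exposure; ELISA for IP-10; DMSO-referenced bidirectional fit.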

Read-out in assay [14]: Monokine induced gamma interferon (MIG), CXCL9 (gene 4283)
As to the kind of experiment: BSK_BE3C_MIG: BioMAP Diversity Plus: BE3C Assay for Monokine induced gamma interferon (MIG) Biomarker Activity (AID 2283035).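 Further: MIG protein measured by ELISA in BE3C cultures after 24 h of dosing.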 The note with it: primary human bronchial epithelial cells; actives raise or lower the signal. The gist of the method:
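Dose cells (human primary bronchial epithelial), incubate 24 h, quantify MIG by ELISA, then fit concentration–response in both directions relative to DMSO control.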

Read-out in assay [15]: Transforming growth factor beta 1 (TGFb1), TGFB1 (gene 7040)
The assay can be described thus: BSK_BE3C_TGFb1: BioMAP Diversity Plus: BE3C Assay for Transforming growth factor beta 1 (TGFb1) Biomarker Activity (AID 2283036;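 further: TGF-b1 protein level measured by ELISA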). The note with it: primary human bronchial epithelial cells; actives raise or lower the signal. In outline: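 TGF-b1 measured via ELISA, 24 h after chemical dosing of human bronchial epithelial cells (BE3C). Overt cytotoxicity assessed in parallel by SRB (0.1%, TCA-fixed, 560 nm); analysis bidirectional relative to DMSO.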

Read-out in assay [16]: Plasminogen activator inhibitor-1 (PAI1), SERPINE1 (gene 5054)
The assay can be described thus: BSK_BE3C_PAI1: BioMAP Diversity Plus: BE3C Assay for Plasminogen activator inhibitor-1 (PAI1) Biomarker Activity (AID 2283037). The note with it: primary human bronchial epithelial cells; actives raise or lower the signal. The gist of the method: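 In this multiplexed primary-cell system, bronchial epithelial cells receive test chemical and are sampled at 24 h. PAI-1 is read by ELISA, with DMSO serving as negative control for bidirectional fitting.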

Read-out in assay [17]: urokinase plasminogen activator (uPA), PLAU (gene 5328)
The assay can be described thus: BSK_BE3C_uPA: BioMAP Diversity Plus: BE3C Assay for urokinase plasminogen activator (uPA) Biomarker Activity (AID 2283038).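 Further: uPA protein level quantified by ELISA in cell cultures; uPA read one day after compound addition.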 The note with it: primary human bronchial epithelial cells; actives raise or lower the signal. The gist of the method:
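Using confluent primary human lung bronchial epithelial cultures, we dosed chemicals, waited 24 h, then ran a uPA ELISA, fitting bidirectionally against DMSO.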

Read-out in assay [18]: Urokinase-type plasminogen activator receptor (uPAR), PLAUR (gene 5329)
The assay can be described thus: BSK_BE3C_uPAR: BioMAP Diversity Plus: BE3C Assay for Urokinase-type plasminogen activator receptor (uPAR) Biomarker Activity (AID 2283039).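 Further: uPAR protein level measured by ELISA on the cells; cells exposed to compound for one day before measurement.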 The note with it: primary human bronchial epithelial cells; actives raise or lower the signal. In outline: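 Chemically treated human bronchial epithelial cells (lung primary) are assayed for uPAR by ELISA after 24 h, with data fitted in both directions using DMSO as negative control.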

Read-out in assay [19]: Interleukin-6 (IL6), IL6 (gene 3569)
The assay can be described thus: BSK_CASM3C_IL6: BioMAP Diversity Plus: CASM3C Assay for Interleukin-6 (IL6) Biomarker Activity for (AID 2283040). The note with it: primary human coronary artery smooth muscle cells; actives raise or lower the signal.

Assay [20] concerns the target human Vitamin D Receptor (VDR), VDR (gene 7421) (UniProt P11473). The assay can be described thus: ATG_VDR_TRANS: Attagene TRANS-FACTORIAL HepG2 Assay for human Vitamin D Receptor (VDR) (AID 2283022; active means hit-call score of the fitted dose curve at least 0.9, where 1 is the maximum). In outline: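 Multiplexed TRANS reporter in HepG2; 24 h treatment; reporter mRNA by RT-PCR plus capillary electrophoresis; upregulation scored relative to DMSO.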

Sequence of human Vitamin D Receptor (VDR), VDR (gene 7421) (P11473 whole entry, looked up): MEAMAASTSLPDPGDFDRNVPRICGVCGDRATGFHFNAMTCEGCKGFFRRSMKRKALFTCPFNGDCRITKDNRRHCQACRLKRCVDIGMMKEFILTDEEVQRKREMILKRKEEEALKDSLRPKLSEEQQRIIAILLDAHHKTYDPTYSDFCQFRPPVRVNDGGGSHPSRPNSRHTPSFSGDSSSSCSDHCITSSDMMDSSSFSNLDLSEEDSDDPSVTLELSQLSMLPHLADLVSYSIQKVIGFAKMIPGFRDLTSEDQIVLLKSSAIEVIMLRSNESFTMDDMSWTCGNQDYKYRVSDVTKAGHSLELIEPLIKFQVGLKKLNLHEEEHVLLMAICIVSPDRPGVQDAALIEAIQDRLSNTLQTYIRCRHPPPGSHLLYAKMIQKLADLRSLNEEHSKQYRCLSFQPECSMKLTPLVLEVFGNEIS

Regarding `Cc1ccc2n[nH]nc2c1`, the outcome in assay [1], in [2], in assay [3], in [4], in [5] and in assay [6] was inactive. In addition, the outcome in assay [7], in [8], in [9], in [10], in [11] and in assay [12] was inactive. Moreover, the result in assay [13], in assay [14], in assay [15], in [16], in [17] and in [18] was inactive. For the same compound, the outcome in assay [19] was inactive.
On to `O=C(O)CCCCC1CCSS1` (stereo not given), for which the outcome in assay [20] was inactive.
On the same count and under the same terms, the value for `Nc1cccc(S(=O)(=O)c2cccc(N)c2)c1` was “inactive”; that for `COc1cccc(OC)c1` was “inactive”.
The same measure, in the same setting: the value for `CC(CCO)CCc1ccccc1` (stereo not given) was “inactive”.
As for `Nc1cc(Cl)c(O)c(Cl)c1`, in assay [20], the result was inactive.
The same measure, in the same setting: the value for `Fc1c(F)c(F)c(Br)c(F)c1F` was “inactive”.
The term AC50 denotes the midpoint of the concentration-response curve, whichever way the signal moves. For the compound `CC(=O)O[C@]1(C(C)=O)CC[C@H]2[C@@H]3C[C@H](C)C4=CC(=O)CC[C@]4(C)[C@H]3CC[C@@]21C`, the outcome in [1], in assay [2], in [4], in assay [5], in [6] and in assay [7] was inactive. Besides, the outcome in assay [8], in assay [9], in assay [10], in assay [12], in assay [13] and in assay [14] was inactive. Besides, the result in assay [15], in [16], in [17] and in assay [18] was inactive. Further, the AC50 in assay [3] is 5.07 µM (active); in [11], 10 µM (active); in [19] it was 8.2 nM (active).
Turning to `Cc1c(N(C)C)c(=O)n(-c2ccccc2)n1C`, the compound was classed as inactive in [20].
As for `CC(=O)c1c(C)cc(C(C)(C)C)cc1C`, in [20], the outcome was inactive.
`O=P(c1ccccc1)(c1ccccc1)c1ccccc1`: the outcome in assay [1], in assay [2], in [3], in assay [4], in assay [5] and in [6] was inactive. Besides, the result in assay [7], in assay [8], in [9], in assay [10], in assay [11] and in assay [12] was inactive. For the same compound, the result in [13], in [14], in assay [15], in [16], in assay [17] and in assay [18] was inactive. In addition, the result in assay [19] was inactive.
